Reference: the supplement of paper PMC4206461
Unmarked numbers belong to inactive results.

Each compound was assayed on Pseudomonas aeruginosa PA14 dppA1-A5 penta mutant + pBBR5.DppA1 (PA14_58350) (assay: respiration area under curve with compound as sole nitrogen source, 24 h (OmniLog AUC (arbitrary units)); higher = more respiration / better utilisation as nitrogen source, active = 2000 or more).
Experimental: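 Biolog Phenotype MicroArray plates PM6-PM8: each di/tripeptide is the sole nitrogen source. Tetrazolium reduction was read in the OmniLog for 24 h at 37°C and summarised as area under the respiration curve (arbitrary units). Values below 2000 count as no respiration. Strain is the SBP penta mutant complemented with DppA1 on a plasmid under its native promoter. Lys/His/Cys peptides are excluded.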

Structure (SMILES)	respiration area under curve
CC[C@H](C)[C@H](N)C(=O)N[C@H](C(=O)O)[C@@H](C)CC (plate: PM6)	1010
C[C@H](N)C(=O)N[C@@H](Cc1c[nH]c2ccccc12)C(=O)O (plate: PM6)	3700 (active)
CC[C@H](C)[C@H](N)C(=O)NCC(=O)O (plate: PM6)	2560 (active)
N[C@@H](CO)C(=O)NCC(=O)O (plate: PM7)	6260 (active)
NC(=O)CC[C@H](NC(=O)[C@@H](N)CC(=O)O)C(=O)O (plate: PM8)	7700 (active)
NCC(=O)N[C@@H](Cc1ccc(O)cc1)C(=O)O (plate: PM6)	1420
CSCC[C@H](NC(=O)[C@@H](N)[C@@H](C)O)C(=O)O (plate: PM7)	2920 (active)
CC[C@H](C)[C@H](N)C(=O)N[C@@H](CCCN=C(N)N)C(=O)O (plate: PM6)	7890 (active)
NC(N)=NCCC[C@H](N)C(=O)N[C@@H](CCC(=O)O)C(=O)O (plate: PM6)	8440 (active)
CC(C)[C@H](N)C(=O)N[C@@H](CCCN=C(N)N)C(=O)O (plate: PM7)	12100 (active)
CC(C)C[C@H](N)C(=O)N[C@@H](C)C(=O)O (plate: PM6)	7500 (active)
CC(C)C[C@H](N)C(=O)N[C@@H](Cc1ccccc1)C(=O)O (plate: PM6)	4550 (active)
CSCC[C@H](NC(=O)[C@@H](N)Cc1ccccc1)C(=O)O (plate: PM8)	805
N[C@@H](CO)C(=O)N[C@@H](CO)C(=O)O (plate: PM7)	6490 (active)
CC(C)C[C@@H](N)C(=O)NCC(=O)O (plate: PM8)	0
CC(C)C[C@H](N)C(=O)N[C@@H](CO)C(=O)O (plate: PM7)	12700 (active)
CSCC[C@H](N)C(=O)N[C@@H](CC(C)C)C(=O)O (plate: PM7)	1540
C[C@H](N)C(=O)N[C@@H](CC(=O)O)C(=O)O (plate: PM8)	9070 (active)
NCC(=O)N[C@@H](CO)C(=O)O (plate: PM6)	6080 (active)
CC[C@H](C)[C@H](N)C(=O)N[C@@H](CC(C)C)C(=O)O (plate: PM8)	4900 (active)

Structure (SMILES)	respiration area under curve
N[C@@H](Cc1ccccc1)C(=O)NCC(=O)NCC(=O)O (plate: PM8)	7350 (active)
NCC(=O)N[C@H](CC(=O)O)C(=O)O (plate: PM8)	0
NCC(=O)N[C@H](CO)C(=O)O (plate: PM8)	408
CC(C)[C@H](NC(=O)[C@@H](N)CCCN=C(N)N)C(=O)O (plate: PM6)	7530 (active)
N[C@@H](CCC(=O)O)C(=O)N[C@@H](Cc1ccc(O)cc1)C(=O)O (plate: PM6)	1030
C[C@H](N)C(=O)NCC(=O)O (plate: PM6)	6240 (active)
CSCC[C@H](NC(=O)[C@@H](N)CCCN=C(N)N)C(=O)O (plate: PM6)	9220 (active)
CC(C)[C@H](N)C(=O)N[C@@H](Cc1ccccc1)C(=O)O (plate: PM8)	5560 (active)
CC[C@H](C)[C@H](N)C(=O)N[C@@H](CCSC)C(=O)O (plate: PM6)	289
CSCC[C@H](N)C(=O)N[C@@H](CCC(N)=O)C(=O)O (plate: PM7)	8220 (active)
C[C@H](NC(=O)[C@@H](N)CCCN=C(N)N)C(=O)O (plate: PM6)	8610 (active)
CSCCC(NC(=O)C(N)C(C)C)C(=O)O (stereo not given) (plate: PM8)	2570 (active)
NC(=O)CC[C@H](N)C(=O)NCC(=O)O (plate: PM6)	5240 (active)
C[C@H](N)C(=O)N[C@@H](C)C(=O)N[C@@H](C)C(=O)O (plate: PM8)	8340 (active)
CC(C)[C@H](N)C(=O)N1CCC[C@H]1C(=O)O (plate: PM8)	10300 (active)
C[C@H](O)[C@@H](NC(=O)CN)C(=O)O (plate: PM8)	0
CC[C@H](C)[C@H](N)C(=O)N[C@@H](CO)C(=O)O (plate: PM6)	3970 (active)
CC(C)C[C@H](NC(=O)[C@@H](N)CCCN=C(N)N)C(=O)O (plate: PM6)	7900 (active)
N[C@@H](Cc1ccc(O)cc1)C(=O)NCC(=O)O (plate: PM7)	8600 (active)
CC(C)[C@H](N)C(=O)NCC(=O)O (plate: PM7)	6900 (active)
